Most compounds without a hit are left out; they make up all but 3.6% or so of the library.
Tau filament bind: binds recombinant human tau filaments; P10636; recombinant tau filaments, thioflavin S fluorescence, 15 h; filaments grown with octadecylsulfate alongside compound; Potency, µM (top dose mostly 57.1 µM); 71,000 compounds, 2% hits; AID 596;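 note: actives lower thioflavin S fluorescence by blocking filaments or displacing dye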
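Recombinant tau protein (human, 1 uM final) plus 30 uM ODS in HEPES pH 7.4 with NaCl, DTT and thioflavine S. Compound present from the start; fluorescence at 510 nm after 15 h, 37 C.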
IkB signaling: inhibitors of IkB signaling in ABC-DLBCL cells; ABC-DLBCL IkBa-CBG/CBR dual luciferase ratio, 4 h; response scale: scaled: untreated 0%, proteasome inhibitor 100%; Potency, µM (titrated, usually from 57.1 µM); 110,000 compounds, 0.04% hits; AID 445; active = well fitted curve in the direction sought with a large enough effect in the signal ratio, not every such curve was filed as active; inconclusive = small, poorly fitted or top-dose-only effect, or a change in a side signal; the % refers to the signal ratio;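 note: the direction sought is a rising ratio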
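In this assay, an IκBα–CBG68 fusion accumulates when IKK-driven degradation is blocked; native CBR normalizes for cell number. OCI-Ly3 cells were treated 4 h with compound and doxycycline, then green and red light read after Chroma-Glo addition.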
CRE Fsk mod: CRE-bla signaling modulation under forskolin stimulation; CHO CRE-bla reporter (cAMP response element driving beta-lactamase), forskolin EC10, beta-lactamase ratio; Potency, µM (doses to about 38.2 µM), most hits filed as activators; 71,000 compounds, 2.5% hits; AID 662; active = well fitted activation curve with a large enough effect in the signal ratio, with a control signal flat, not every such curve was filed as active; inconclusive = small, poorly fitted or top-dose-only effect, or effect the other way, or a change in a side signal; the % refers to the signal ratio
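Titrated compounds plus EC10 NKH 477 on CHO CRE-bla cells, 3 h, 37 °C. CCF4, 2 h RT. Ratio 460/530 nm → AC50.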
15-hLO inh: inhibitors of human 15-lipoxygenase (ALOX15) | AID 887 | Potency, µM (doses to about 57.1 µM), usual class: inhibitors | purified 15hLO-1, xylenol orange hydroperoxide absorbance | 74,000 compounds, 1.4% hits | P16050; note: nearly all actives have a fitted effect of over 55% in size
Target sequence (P16050 whole entry, looked up): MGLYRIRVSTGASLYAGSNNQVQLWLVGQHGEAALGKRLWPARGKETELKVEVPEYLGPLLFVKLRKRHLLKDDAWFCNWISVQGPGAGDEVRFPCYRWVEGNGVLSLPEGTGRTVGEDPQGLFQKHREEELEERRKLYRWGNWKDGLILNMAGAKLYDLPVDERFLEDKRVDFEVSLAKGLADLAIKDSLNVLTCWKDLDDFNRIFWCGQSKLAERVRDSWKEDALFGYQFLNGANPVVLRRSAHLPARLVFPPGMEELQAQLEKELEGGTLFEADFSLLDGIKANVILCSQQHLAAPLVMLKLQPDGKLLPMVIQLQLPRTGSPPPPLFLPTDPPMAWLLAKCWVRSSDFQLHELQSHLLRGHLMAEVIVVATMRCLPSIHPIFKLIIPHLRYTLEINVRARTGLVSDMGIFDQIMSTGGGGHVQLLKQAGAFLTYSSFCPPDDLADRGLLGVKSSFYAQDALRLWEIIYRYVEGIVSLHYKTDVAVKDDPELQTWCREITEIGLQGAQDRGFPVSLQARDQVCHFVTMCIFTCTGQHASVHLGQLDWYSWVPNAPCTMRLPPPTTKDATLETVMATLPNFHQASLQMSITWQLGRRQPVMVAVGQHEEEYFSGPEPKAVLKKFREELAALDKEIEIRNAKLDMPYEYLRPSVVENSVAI
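40 nM 15hLO-1 + cpd, 15 min RT; start w/ 50 uM AA (final), 6 min RT; stop/detect w/ 200 uM XO + 300 uM Fe(II) in 50 mM H2SO4, 30 min; A573/A405. Buffer 25 mM Hepes pH 7.5, 0.01% Triton X-100. No-enzyme wells as negative control.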
Hsp90 Hop PPI: changes Hsp90-Hop TPR2A binding signal, up or down; 71,000 compounds, 0.44% hits; Potency, µM (doses to about 57 µM); AlphaScreen TPR2A-His6 binding biotin-Hsp90 C-terminal peptide; active = well fitted curve in either direction with a large enough effect; inconclusive = small, poorly fitted or top-dose-only effect, or another doubt
Large screens that a line does not name were inactive; ! = not active in a repeat. Unless noted, calls come from the whole dose curve; as a rule, active = well fitted curve in the direction sought with a large enough effect; inconclusive = small, poorly fitted or top-dose-only effect, or another doubt; inactive = no such curve, though single readings can be large; an effect the other way counts as inactive or inconclusive.

CCc1nnc(NC(=O)c2cc(=O)c3cc(C)ccc3o2)s1	none (no result: Tau filament bind, CRE Fsk mod, 15-hLO inh, Hsp90 Hop PPI)
COc1ccc(C2c3c(oc4ccccc4c3=O)C(=O)N2c2ccc(C)cn2)cc1OC (stereo unspecified)	Tau filament bind 6.31µM, CRE Fsk mod inconclusive
CNc1ccccc1C(C)(C)c1cc(-c2ccco2)n[nH]1	Tau filament bind 31.6µM, 15-hLO inh inconclusive, Hsp90 Hop PPI inconclusive
COc1ccc(C)cc1NC(=O)C1CCCN1S(=O)(=O)c1ccc2c(c1)CCC(=O)N2 (stereo unspecified)	Tau filament bind 25µM
COc1cc(NC(=O)c2nc3cc(C)c(C)cc3n(C)c2=O)cc(OC)c1OC	none (no result: Tau filament bind, CRE Fsk mod, 15-hLO inh, Hsp90 Hop PPI)
NC[C@@H]1O[C@H](C23CC4CC(CC(C4)C2)C3)Cc2c1ccc(O)c2O	Tau filament bind 31.6µM!, CRE Fsk mod inconclusive, Hsp90 Hop PPI inconclusive
Cc1nn(-c2ccc(Cl)cc2)c2sc(C(=O)N3CCN(C(=O)c4ccco4)CC3)cc12	none
O=C(O)CSc1nnc(-c2ccco2)o1	none
CNC(=O)c1c(NC(=O)c2nc(SCc3ccc(C)cc3)ncc2Cl)sc2c1CCCC2	none (no result: Tau filament bind, CRE Fsk mod, 15-hLO inh, Hsp90 Hop PPI)
C/C=C/Cn1c(SCc2ccc(Cl)cc2)nc2c1c(=O)[nH]c(=O)n2C	IkB signaling inconclusive, CRE Fsk mod 2µM, 15-hLO inh inconclusive
Cc1ccc(-c2csc3nnc(SCC(=O)N4CCN(Cc5ccccc5)CC4)n23)cc1	Tau filament bind 20µM
O=C(/C=C\c1ccc(O)c(O)c1)OCCc1ccccc1	15-hLO inh 0.794µM, Hsp90 Hop PPI inconclusive
Cc1cccn2c(=O)c3cc(C(=O)NCc4ccco4)c(=N)n(CCc4ccccc4)c3nc12	Tau filament bind 1.6µM, CRE Fsk mod inconclusive
CCn1cc(C(=O)NCCCOC)c(=O)c2cc(S(=O)(=O)N3CCc4ccccc4C3)ccc21	none (no result: Tau filament bind, CRE Fsk mod, 15-hLO inh, Hsp90 Hop PPI)
CC(=O)c1cc(-c2ccc(F)cc2)n(CC(=O)NC(C)c2ccccc2)c1C (stereo unspecified)	none (no result: Tau filament bind, CRE Fsk mod, 15-hLO inh, Hsp90 Hop PPI)
CCCn1c(SCc2ccc(Cl)cc2)nc2c1c(=O)[nH]c(=O)n2C	IkB signaling inconclusive, CRE Fsk mod 13µM
CCOC(=O)c1cc2c(=O)n3ccccc3nc2n(Cc2ccc(Cl)cc2)c1=N	Tau filament bind 0.5µM, CRE Fsk mod inconclusive
COc1ccc(C(=N/O)/C(=N/O)c2ccc(OC)cc2)cc1	none
CCOC(=O)c1cnc2cc(-c3ccc(OCC)cc3)nn2c1-c1ccccc1	none (no result: Tau filament bind, CRE Fsk mod, 15-hLO inh, Hsp90 Hop PPI)
CCCCN(C)CCNC(=O)c1cc(=O)[nH]c2ccc(S(=O)(=O)N3CCCCCC3)cc12	none (no result: Tau filament bind, CRE Fsk mod, 15-hLO inh, Hsp90 Hop PPI)
Cc1cc(C(=O)N[C@@H](c2ccccc2)[C@]2(C)C[C@H]2[C@@H](C)C(=O)Nc2ccc3ccccc3c2)n(C)n1	none (no result: IkB signaling, 15-hLO inh)
CCCC(=O)n1nc(-c2ccco2)nc1SCc1ccccc1	Tau filament bind inconclusive, 15-hLO inh inconclusive
Nc1c(C(=O)NCc2ccco2)sc2nc3c(cc12)C(=O)CCC3	Tau filament bind 20µM, CRE Fsk mod inconclusive, 15-hLO inh inconclusive
c1cc(CSSCc2ccncc2)ccn1	none
O=C(Nc1ccc2c(c1)OCO2)c1cccc2c1C(=O)N(Cc1cccnc1)C2	CRE Fsk mod inconclusive
c1coc(-c2nnc(SCc3cn4ccccc4n3)o2)c1	CRE Fsk mod 10µM
CCOc1ccc(C(C)=O)cc1N1C(=O)C2C3C=CC(O3)C2C1=O (stereo unspecified)	IkB signaling inconclusive, CRE Fsk mod inconclusive
CCOC(=O)c1nnc2cc(-c3ccccc3)nn2c1C	Tau filament bind 16µM
Cc1nc(N)sc1-c1csc(Nc2ccccn2)n1	Tau filament bind 25.1µM, IkB signaling inconclusive
CCN(Cc1ccccc1)Cc1c(O)ccc2c(=O)c(-c3ccc(Cl)cc3)c(C(F)(F)F)oc12	none (no result: Tau filament bind, CRE Fsk mod, 15-hLO inh, Hsp90 Hop PPI)
COc1cc(C2c3c(oc4ccccc4c3=O)C(=O)N2CCN2CCOCC2)cc(OC)c1OC (stereo unspecified)	none
Brc1c(CSc2nnc(-c3ccco3)o2)nc2ccccn12	CRE Fsk mod 3.2µM, Hsp90 Hop PPI inconclusive
COc1ccc(C(C(O)C(=O)c2c[nH]c3ccccc23)N2CCN(c3ccc(OC)cc3)CC2)cc1 (stereo unspecified)	Tau filament bind 12.6µM, IkB signaling inconclusive, CRE Fsk mod inconclusive
N=c1c(C(=O)NCc2ccco2)cc2c(=O)n3ccccc3nc2n1Cc1ccccc1	Tau filament bind inconclusive, CRE Fsk mod 10µM, 15-hLO inh inconclusive
Cc1c(C(=O)NCc2ccccc2)sc2nc[nH]c(=O)c12	none (no result: Tau filament bind, CRE Fsk mod, 15-hLO inh, Hsp90 Hop PPI)
CCc1noc2nc(C)n(CC(=O)O)c(=O)c12	none (no result: Tau filament bind, CRE Fsk mod, 15-hLO inh, Hsp90 Hop PPI)

Screening data: PubChem BioAssay, National Center for Advancing Translational Sciences (NCATS)
